# Assay results from PubChem BioAssay AID463173 (ICCB-Longwood Screening Facility, Harvard Medical School, 2010).
# In all, about 52,000 compounds went through this assay and about 4,300 (8.3%) were called active. The sample as a whole holds a higher share of actives than the screen did. Unmarked numbers belong to inactive results. No stated cut-off is given here; in the data, active means survival mostly below about 52% (no sharp cut-off); inactive means mostly above about 56%.
# Tested on: DeltatarO mutant
# Assay: growth inhibition of S. aureus wild type versus tarO mutant, primary screen, teichoic acid synthesis inhibitors, RN4220, OD600 (AID 463173)
# Conditions: OD600, 18 h, stronger effect = lower value, screened at 18.75 µg/mL (by protocol)
row,Structure (SMILES),survival
1,COc1ccc2nc(N(Cc3cccnc3)C(=O)c3ccc(Cl)cc3)sc2c1,89%
2,CSc1ncc(Cl)c(C(=O)Nc2ccc(S(=O)(=O)N3CCCC(C)C3)cc2)n1 (centres undefined),79%
3,CC1Cc2ccccc2N1C(=O)c1cnsn1 (centres undefined),97%
4,COc1cccc(-c2ccc3c(N)c(C(=O)Nc4ccc(Cl)cc4F)sc3n2)c1,59%
5,COc1ccc(OCCn2c(C(C)Oc3ccccc3)nc3ccccc32)cc1 (centres undefined),48% (active)
6,CCCc1nc2nc(C)c(NS(=O)(=O)c3ccc(C)c(C)c3)c(=O)n2[nH]1,129%
7,Cc1cc(C)cc(Nc2cc(-c3ccccc3)nc(C)n2)c1,8% (active)
8,CCc1ccc(Cn2nnc(C(=O)Nc3ccc(C)cc3)c2N)cc1,133%
9,CCc1ccc(Oc2c(C(F)(F)F)oc3c(CN4CCCC(C)C4)c(O)ccc3c2=O)cc1 (centres undefined),77%
10,CCOc1ccc(NC(=O)C(=O)NCC(c2cccnc2)N2CCc3ccccc32)cc1 (centres undefined),44%
11,Cc1ccc(C)c(Cn2c(=O)n(Cc3ccccc3)c(=O)c3c2c2cc(C)ccc2n3C)c1,78%
12,CC1CCc2c(nc3ncnn3c2NCCN(C)C)C1 (centres undefined),88%
13,COCCN(C(=O)C1CC1)c1nnc(-c2cccc(C)c2)s1,98%
14,CCOc1cc(C2c3c(-c4ccc(Br)cc4)n[nH]c3C(=O)N2c2ccc(Cl)cc2)ccc1O (centres undefined),35% (active)
15,NS(=O)(=O)c1ccc(NC(=O)c2csnn2)cc1,80%
16,CN1C(=O)c2cccc3c(S(=O)(=O)Nc4cccc(C(=O)O)c4)ccc1c23,74%
17,CC1CCN(C(=O)COc2ccc(C(C)C)cc2)CC1,86%
18,O=C(NCCc1ccc(F)cc1)C(=O)NCC(c1ccco1)S(=O)(=O)c1cccs1 (centres undefined),66%
19,COC(=O)c1c(NC(=O)CCCOc2cccc(C)c2)sc2c1CCC(C)C2 (centres undefined),10% (active)
20,Cc1cccc(C)c1Nc1c(-c2ccc(Cl)s2)nc2ncccn12,103%
21,O=C(CSCn1nnc2c(=O)[nH]c(Cc3ccc(F)cc3)nc21)Nc1cccc(C(F)(F)F)c1,64%
22,CCSc1ncc(Cl)c(C(=O)Nc2sc(C(C)=O)c(C)c2C(=O)OC)n1,72%
23,CC(C)(C)OC(=O)N1CCC(c2c(C(=O)NCCN3CCOCC3)cnn2-c2ccc(F)cc2)CC1,73%
24,Cc1ccc(-c2ccc(CCC(=O)O)n2-c2cccc(C)c2C)cc1,34% (active)

row,Structure (SMILES),survival
1,CC(C)(C)OC(=O)N1CCC(c2c(C(=O)N3CCN(c4ncccn4)CC3)cnn2-c2ccccc2)CC1,94%
2,CCc1ccc2oc(C(=O)Nc3c(C)n(C)n(-c4ccccc4)c3=O)cc(=O)c2c1,97%
3,O=C(CCS(=O)(=O)c1nc(-c2ccc3c(c2)OCO3)cc(C(F)(F)F)n1)Nc1ccc(F)c(Cl)c1,23% (active)
4,CC1(C)OC(c2ccccc2)CC1=O (centres undefined),110%
5,Cc1cccc(NC(=O)c2sc3nc(N4CCOCC4)c4c(c3c2N)CC(C)(C)OC4)c1,91%
6,CCOCCc1nn2c(=O)cc(COC(=O)COc3ccc(C)c(C)c3)nc2s1,89%
7,COc1cccc(N2C(=O)CSC23C(=O)N(Cc2ccccc2)c2ccccc23)c1 (centres undefined),80%
8,COc1ccc(C2CC(=O)c3c([nH]c(C(=O)OC4CCCCCC4)c3C)C2)cc1OC (centres undefined),81%
9,CC(=O)N1CCc2cc(S(=O)(=O)C(C)CC(=O)Nc3ccc(Br)c(C)c3)ccc21 (centres undefined),-5% (active)
10,O=S(=O)(NCC(c1cccs1)S(=O)(=O)c1ccccc1)c1ccccc1 (centres undefined),115%
11,CCCCNc1sc(S(=O)(=O)CCC)nc1S(=O)(=O)c1ccc(C)cc1,86%
12,COc1ccc(CCC(=O)NCCc2csc(-c3ccc(C(F)(F)F)cc3)n2)cc1,73%
13,COc1cccc(-c2cc(C(F)(F)F)nc(NCc3ccc(F)cc3)n2)c1,4% (active)
14,Cc1ccc2oc(=O)n(CCNC(=O)Nc3ccccc3C)c2c1,109%
15,CCCCn1cnc2cc(NC(=O)c3cc(OC)c(OC)c(OC)c3)ccc21,66%
16,CCOc1ccc(N(C(=O)c2ccc(C)cc2)S(=O)(=O)c2ccc3c(c2)n(C)c(=O)n3C)cc1,45%
17,Cc1cc(C)c2oc(-c3cccc(NC(=O)c4ccc(Br)o4)c3)nc2c1,34% (active)
18,CCc1ccc(NC(=O)Cc2c(C(=O)O)c(C)cn2C)cc1,87%
19,COC(=O)CSc1nnc(-c2ccccc2)n1C,97%
20,Cc1cccc(N2CCN(C(=O)c3cn(C4CCCCC4)c(=O)c4c3c3ccccc3n4C)CC2)c1C,115%
21,CCc1c(C)sc2c1CCN(Cc1cccc(OC)c1)C2c1ccccc1 (centres undefined),60%
22,Cc1cccc(CC(=O)N2CC(=O)Nc3ccc(F)cc3C2c2ccccc2)c1 (centres undefined),53% (active)
23,O=C(Nc1nc2n(n1)C(c1ccc(F)cc1)C=C(c1ccccc1)N2)c1ccc(Cl)cc1 (centres undefined),48%
24,Cc1cccc(-c2nnc(N(C(=O)C3CCC3)C(C)C)s2)c1,113%

row,Structure (SMILES),survival
1,Cc1cccc(C(=O)Nc2sc3c(c2C(=O)O)CCCC3)c1,23% (active)
2,O=C(NCC(c1ccco1)S(=O)(=O)c1cccs1)c1ccccc1 (centres undefined),63%
3,CC(C)C(=O)Nc1ccc(NC(=O)c2ccccc2)nc1,87%
4,Cc1cccc(CNC(=O)Cn2c(-c3cccs3)cc3ccccc32)c1,116%
5,CC(=O)N(Cc1cccnc1)c1nc2c(C)c(C)ccc2s1,72%
6,Cc1cc(C)c(-c2n[nH]c3c2C(c2ccccc2F)N(Cc2ccco2)C3=O)c(O)c1 (centres undefined),2% (active)
7,Cc1ccc(Cl)cc1NC(=O)Cn1c(=O)n(CCC(=O)NCc2ccc3c(c2)OCO3)c(=O)c2sccc21,79% (active)
8,CCC(C)c1ccc2oc(-c3ccc(NC(=O)c4cc5ccccc5o4)cc3)nc2c1 (centres undefined),46% (active)
9,COc1ccc(S(=O)(=O)c2cnc3ccc(Cl)cc3c2N2CCCCC2C)cc1 (centres undefined),134%
10,Cc1cc(C)c(NC(=O)CN(c2ccccc2)S(=O)(=O)N(C)C)c(C)c1,66%
11,O=C(CSc1nc2ncccc2o1)Nc1ccc(Cl)cc1F,70%
12,Cc1ccc(C(C)C)c(OCC(=O)N2CCC(c3nc4ccccc4o3)CC2)c1,80%
13,CCOC(=O)N1CCC(NC(=O)c2ccc3c(c2)N(Cc2ccccc2)C(=O)c2ccccc2S3(=O)=O)CC1,52%
14,CN(C(=O)CSc1nc2ccc(NC(=O)COc3ccc(F)cc3)cc2s1)c1ccccc1,73%
15,O=C(/C=C/c1ccco1)NC(=S)NC1CCCCC1,115%
16,CC(C)CCNC(=O)CCC(=O)N1Cc2ccccc2Oc2ncccc21,55%
17,O=C(O)c1c2c(nc3ccc(S(=O)(=O)N4CCC(C(=O)NCc5ccc(Cl)cc5)CC4)cc13)CCCC2,90%
18,Cc1ccc(NC2(c3ccccc3)C(=O)c3ccccc3C2=O)cc1F,58% (active)
19,CCS(=O)(=O)N1CCc2cc(C(=O)Nc3cccc(NC(C)=O)c3)ccc21,42% (active)
20,Fc1ccccc1Oc1ncnc2c1oc1ccccc12,37% (active)
21,CCOc1ccc(OCC)c(Nc2nc3ccccc3c3nnc(C)n23)c1,91%
22,CCNC(=O)CC1C(=O)N(c2cccc(OC)c2)C(=O)N1Cc1ccc(OC)c(OC)c1 (centres undefined),80%
23,CCc1ccccc1NC(=O)Cn1c(=O)ccc2cc(S(=O)(=O)N3CCCC3)ccc21,46% (active)
24,O=C(Nc1cccc(C(=O)OCc2cc(=O)n3nc(C4CC4)sc3n2)c1)c1ccccc1,6% (active)

row,Structure (SMILES),survival
1,CCOc1ccccc1NC(=O)c1cc2cc3cc(C)ccc3nc2s1,91%
2,CN(C)S(=O)(=O)c1ccc2c(c1)N(CC(=O)N1CCN(c3ccccc3F)CC1)CCS2,119%
3,O=C(NCCc1cccs1)c1ccc(Cn2c(SCc3ccccc3)nc3cccnc32)cc1,99%
4,Cc1ccc(-n2c(=O)c3c(c4cc(C)ccc4n3C)n(Cc3ccc(F)cc3)c2=O)cc1,116%
5,O=C(CSc1nnnn1Cc1ccccc1)NCCc1ccccc1,89%
6,CCC1CN(C(=O)Nc2cc(Cl)c(OC)cc2OC)c2ccccc2O1 (centres undefined),61%
7,CN(C)S(=O)(=O)c1ccc(C(=O)NCCSc2c(-c3ccc(Cl)cc3)[nH]c3ccccc23)cc1,67%
8,O=C(/C=C/c1ccco1)NC(=S)Nc1ccccc1O,100%
9,Cc1cc(=O)[nH]c(SCC(=O)N2CCN(c3ccccc3)CC2)n1,81%
10,COc1ccc(-c2noc(-c3nnn(-c4cc(C)ccc4C)c3N)n2)cc1,81%
11,COc1cccc(CNC(=O)CSc2nc(=O)[nH]c3c2CCCC3)c1,85%
12,CCCn1cc(S(=O)(=O)c2cccc(Cl)c2)c(=O)c2cc(F)c(N3CCOCC3)cc21,74%
13,Cc1ccccc1CNCc1c(C(=O)O)c(C)n(Cc2ccc(F)cc2Cl)c1C,59%
14,COc1cccc(-c2nc(S(=O)(=O)c3ccc(C)cc3)c(N3CCCCC3)o2)c1,47%
15,O=C(c1ccc(Cl)cc1)N1CCCCC1CCN1CCOCC1 (centres undefined),104%
16,O=C(CSc1nccn1Cc1ccc(F)cc1)Nc1nc2ccccc2s1,83%
17,Cc1ccc(Cl)cc1NC(=O)C1CCCN(S(=O)(=O)c2c(C)noc2/C=C/N(C)C)C1 (centres undefined),51%
18,CC(C)(C)c1ccc(C(=O)N2CCCC(c3nc4c(nnn4Cc4cccc(F)c4)c(=O)[nH]3)C2)cc1 (centres undefined),7% (active)
19,Cc1ccc(CN2C(=O)CN(C3CCC(C)CC3)C(=O)C2c2ccc(F)cc2)cc1 (centres undefined),91%
20,CCCNC(=O)c1cnc2sc(N3CCCCC3)nn2c1=O,99%
21,O=C(NCc1ccccc1Cl)c1ccc(Nc2nc3ccccc3n3nnnc23)cc1,84%
22,CCCN(CCC)CCCNC(=O)c1cn(CC)c2ccc(S(=O)(=O)N(C)C3CCCCC3)cc2c1=O,94%
